Assay outcomes as filed in PubChem.
Shown is part of a subset that was picked to be rich in hits.
TTR transcr act – TTR transcription activators in neuroblastoma reporter cells, primary screen, cell-based, luminescence, SH-SY5Y, TTR promoter Gaussia luciferase | 100% = recombinant luciferase protein wells | 92,000 tested, 1.3% active | activation, % at 16.7 µM;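 active = activation above the mean of all tested compounds plus 3 SD, cut at about 9.5% in these data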;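 note: cells exposed to compounds for one day before reading; 0% = median of all test compound wells on the plate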
HuH7 TTR inh – TTR promoter reporter inhibitors in hepatoma cells, counter-screen for TTR transcription activator project, cell-based, luminescence, HuH7 hepatoma. shares compounds with TTR transcr act. HuH7 TTR promoter-Gaussia luciferase reporter. inhibition, % at 16.7 µM. 1,100 tested, 4% active. AID 1117279, 2014;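 active = average inhibition above the solvent-only control wells' mean plus 3 SD, cut at about 15% in these data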;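 note: 0% = cells with DMSO only and 100% = cells with inhibitor control FD; inhibitors lower well luminescence so higher value means more inhibition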
TTR up confirm – TTR transcription activators, retest, confirmation, cell-based, luminescence, SH-SY5Y, triplicate | shares compounds with TTR transcr act | SHSY5Y TTR promoter Gaussia luciferase; 100% = purified Lucia enzyme wells, no cells | activation, % at 16.7 µM | 1,100 tested, under 10 active | AID 1117280, 2014;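 active = mean activation above a set limit taken from the earlier primary screen, cut at about 11% in these data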;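 note: 0% = DMSO-treated cells and 100% = recombinant Lucia luciferase without cells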
Active calls of the source: *.

For CCN(CC)CCNC(=O)c1nn(-c2ccc(Cl)cc2)c2c1CCc1cc(OC)ccc1-2 the results were TTR transcr act -1.0.
`O=C(Nc1ccc2c(c1)OCO2)c1cccc(F)c1` gave TTR transcr act 3.6.
Cc1ccc(Cc2c(-c3ccccc3)nc3cc(C)c(Br)c(C)n23)cc1 was read as TTR transcr act 11.7*, HuH7 TTR inh -9.8 and TTR up confirm -0.5.
For COc1ccc(-n2c(=O)c3ccccc3n(Cc3cccc(C)c3)c2=O)cc1OC the results were TTR transcr act -2.2.
For CCCCN(C)S(=O)(=O)c1c(C)[nH]c(=O)[nH]c1=O the results were TTR transcr act -0.4.
Cc1ccc(C(=O)C(C)OC(=O)Cn2c(C)csc2=O)cc1 (stereo not given) was read as TTR transcr act 1.4.
Screening CN(C)c1ccc(C(C(=O)NC2CCCC2)N(C(=O)c2ccco2)C2CC2)cc1 (stereo not given) returned TTR transcr act -0.6.
`O=C(CN1CCN(S(=O)(=O)c2ccc(Cl)cc2)CC1)NC1CC1` gave TTR transcr act 1.9.
Screening CCN(CC)CCCCN1c2ccccc2Sc2ccccc21 returned TTR transcr act -1.1.
Screening C[C@H]1COC(=O)[C@@H](NC(=O)OCC2c3ccccc3-c3ccccc32)C/C=C\C[C@H](CC(=O)NCCO)C(=O)N1 returned TTR transcr act -0.1.
For O=c1nc(SCc2ccc(Cl)cc2)nc(-c2ccccc2)[nH]1 the results were TTR transcr act -1.4.
CC(NC(=O)/C=C/c1cnc2ccccc2n1)C12CC3CC(CC(C3)C1)C2 (stereo not given) was read as TTR transcr act -2.9.
`C#CCNC(=O)C[C@H]1C(=O)N(Cc2ccc(OC)cc2)C2=CCCCC[C@@]21C(=O)OC` gave TTR transcr act -0.6.
Screening COc1ccc(Cl)cc1NC(=O)c1cc(C2CC2)on1 returned TTR transcr act -1.3.
Cc1cccc(NC(=O)C[n+]2cccc(C)c2)c1 was read as TTR transcr act -1.6.
Screening Cc1ccccc1Cn1cc(COC(=O)N(C)Cc2ccccc2)nn1 returned TTR transcr act 11.9*, HuH7 TTR inh 17.6* and TTR up confirm -1.3.
`Cc1cc(N2CCOCC2)ccc1/C=C1\NC(=O)N(Cc2ccccc2)C1=O` gave TTR transcr act -2.4.
Screening CCn1c(=O)[nH]n(C/C(C)=C\c2c[n+](Cc3ccc4c(c3)OCO4)c(N)[nH]2)c1=O returned TTR transcr act 0.5.
`COc1ccccc1C(=O)Nc1cccc(SC)c1` gave TTR transcr act 0.0.
`COc1ccc(C(=O)C2CCCN(C(=O)c3cccc(N(C)C)c3)C2)cc1OC` (stereo not given) gave TTR transcr act 11.7*, HuH7 TTR inh -11.9 and TTR up confirm 0.3.
`O=C(CSc1cccc[n+]1[O-])Nc1ccc(Br)cc1Br` gave TTR transcr act 0.2.
Screening NC(=O)c1nsc(C(=O)N(CC(=O)NC2CCCCC2)c2cccc(F)c2)c1N returned TTR transcr act 1.3.
For Cc1ccc(NC(=O)N2CCCC2C(=O)NCc2ccc3c(c2)OCO3)cc1 (stereo not given) the results were TTR transcr act 0.0.
`Cc1ccccc1Cn1ccc2ccc(-c3ccc4ccn(Cc5ccccc5)c4c3)cc21` gave TTR transcr act -0.7.
`CO[C@H]([C@H](C)/C=C/N(C)C=O)[C@@H](C)C(=O)CC[C@H](C)[C@H](O)[C@H](C)[C@H]1OC(=O)/C=C/C(C)=C/C[C@H](O)C[C@@H]2C=CC[C@@H](C[C@H](OC)C(C)(O)[C@@H](OC)C[C@@H](OC)[C@@H]1C)O2` (stereo not given in full) gave TTR transcr act 5.9.
COc1ccc(Nc2nnc(SCC(=O)Nc3ccc4[nH]c(=O)[nH]c4c3)s2)cc1 was read as TTR transcr act -1.0.
`COc1ccc(CN(C)C(=O)[C@H]2O[C@@H](n3ccc(N)nc3=O)[C@H](O)[C@@H]2O)cc1OC` gave TTR transcr act 0.8.
For Cc1ccc(C)c(S(=O)(=O)Nc2nc(C)c(C(=O)Nc3ccccc3)s2)c1 the results were TTR transcr act 1.4.
Screening CCCCn1nnnc1C(c1ccccc1)N1CCN(CCN2CCOCC2)CC1 (stereo not given) returned TTR transcr act 1.6.
`Cc1noc(C)c1C(=O)OCC(=O)NC1CCCCC1C` (stereo not given) gave TTR transcr act -0.9.
`COc1ccc(-n2c(N)c(C(=O)NCc3cccnc3)sc2=S)cc1` gave TTR transcr act 9.9*, HuH7 TTR inh -24.2 and TTR up confirm 0.4.
Screening Cc1nnc(SCc2ccc(Cl)cc2)nc1/C=C/N(C)C returned TTR transcr act 9.7*, HuH7 TTR inh 17.2* and TTR up confirm -1.6.
Screening CC(CCc1ccccc1)NC(=O)CN1CCN(c2ccccc2)CC1 (stereo not given) returned TTR transcr act 0.0.
C[C@H]1[C@@H](NC(=O)c2ccc(Cl)cc2)CC[C@@]23CCCN2C(=O)CCC[C@@H]13 was read as TTR transcr act 1.1.
`CC(C)NCCOCCOc1ccccc1F` gave TTR transcr act 11.1*, HuH7 TTR inh -8.9 and TTR up confirm 0.8.
CCN(C(=O)CSc1nc(N)cc(N)n1)C1CCS(=O)(=O)C1 (stereo not given) was read as TTR transcr act 2.6.
`OC(CNCCNc1ncccc1C(F)(F)F)Cn1ccc2ccccc21` (stereo not given) gave TTR transcr act -0.8.
For Nc1[nH]c(C(=O)c2ccccc2)c(-c2ccccc2C(F)(F)F)c1C(=O)NCc1ccc(F)cc1 the results were TTR transcr act 0.8.
C[C@H]1[C@@H](NC(=O)Cc2ccsc2)CC[C@@]23CCCN2C(=O)CCC[C@@H]13 was read as TTR transcr act 1.6.
Screening O=C1CCCN2N=C(SCC(=O)Nc3ccc([N+](=O)[O-])cc3)SC2=N1 returned TTR transcr act 32.1*, HuH7 TTR inh -9.7 and TTR up confirm -0.6.
COC(=O)CN(c1ccc(C(C)C)cc1)S(=O)(=O)c1c(C)[nH]c(=O)[nH]c1=O was read as TTR transcr act 2.8.
Screening CC1=C(C(=O)Nc2ccc(C)cc2)C(c2ccc(N(C)C)cc2)NC(=O)N1 (stereo not given) returned TTR transcr act 0.5.
CCn1c(SCC(=O)Nc2nc(-c3ccccc3)cs2)nnc1-c1ccccc1O was read as TTR transcr act -6.2.
`COC(=O)[C@]12CCCCC=C1N(Cc1ccc(OC)cc1)C(=O)[C@@H]2CC(=O)NCC12CC3CC(CC(C3)C1)C2` gave TTR transcr act -1.9.
`O=C(Nc1ccc(F)cc1)OCc1cn(Cc2cc(F)cc(F)c2)nn1` gave TTR transcr act 1.6.
`COc1ccc(Oc2c(Cl)cnn(C3c4ccccc4-c4ccccc43)c2=O)cc1` gave TTR transcr act -1.3.
